# Reference: publication PMC7862700, “An all-to-all approach to the identification of sequence-specific readers for epigenetic DNA modifications on cytosine”
# What was measured:
# Experiment in all cases: DAPPL (digital affinity profiling via proximity ligation, sequencing); 10 mM Tris-HCl pH 7.5, 50 mM NaCl, 1 mM DTT, 4% glycerol, room temperature, 30 min; GST-TFs on glutathione beads, 16-mer random dsDNA library, 0.1% formaldehyde crosslink after washing; high values mean tight binding
# FEV = molecular target: T1, FEV (Homo sapiens, UniProt Q99581 1-238); details: protein: recombinant; tags: N-terminal GST; dsDNA, one strand shown
# T1 sequence: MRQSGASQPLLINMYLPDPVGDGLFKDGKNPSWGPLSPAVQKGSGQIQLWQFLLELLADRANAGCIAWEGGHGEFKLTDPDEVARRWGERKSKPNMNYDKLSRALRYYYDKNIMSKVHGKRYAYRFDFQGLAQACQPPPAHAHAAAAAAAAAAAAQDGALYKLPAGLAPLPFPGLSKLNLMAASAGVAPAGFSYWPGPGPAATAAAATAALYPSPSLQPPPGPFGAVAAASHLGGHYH
# How it was run: (§1)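 Each value of binding signal is a hexamer's read frequency for a factor divided by the same hexamer's frequency in the tag-only sample. Barcoded, bead-captured GST fusions of human transcription factors made in yeast were pooled with that sample and incubated with 200 nmole of a random double-stranded 16-mer DNA library in Tris/NaCl/DTT/glycerol buffer at room temperature for 30 min. Washing, 0.1% formaldehyde crosslinking, proximity ligation, PCR and Illumina NextSeq500 sequencing followed.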
# ETV5 = ETV5 (Homo sapiens, UniProt P41161 1-510); details: protein: recombinant; tags: N-terminal GST; dsDNA, one strand shown
# How it was run: as §1
# HSF1 = HSF1 (Homo sapiens, UniProt Q00613 1-529); details: protein: recombinant; tags: N-terminal GST; chain copies: 3; dsDNA, one strand shown
# How it was run: as §1
# SPIC = molecular target: T2, SPIC (Homo sapiens, UniProt Q8N5J4 1-248); details: protein: recombinant; tags: N-terminal GST; dsDNA, one strand shown
# T2 sequence: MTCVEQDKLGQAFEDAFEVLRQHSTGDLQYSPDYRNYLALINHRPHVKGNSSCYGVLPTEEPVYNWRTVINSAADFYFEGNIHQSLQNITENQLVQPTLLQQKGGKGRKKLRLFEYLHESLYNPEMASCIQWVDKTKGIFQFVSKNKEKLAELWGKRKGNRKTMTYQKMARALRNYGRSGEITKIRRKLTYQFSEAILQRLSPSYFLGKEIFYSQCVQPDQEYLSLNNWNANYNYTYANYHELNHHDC
# How it was run: as §1
# ELF4 = ELF4 (Homo sapiens, UniProt Q99607 1-663); details: protein: recombinant; tags: N-terminal GST; dsDNA, one strand shown
# How it was run: as §1
# ELK4 = molecular target: T3, ELK4 (Homo sapiens, UniProt P28324-2 1-405); details: protein: recombinant; tags: N-terminal GST; dsDNA, one strand shown
# T3 sequence: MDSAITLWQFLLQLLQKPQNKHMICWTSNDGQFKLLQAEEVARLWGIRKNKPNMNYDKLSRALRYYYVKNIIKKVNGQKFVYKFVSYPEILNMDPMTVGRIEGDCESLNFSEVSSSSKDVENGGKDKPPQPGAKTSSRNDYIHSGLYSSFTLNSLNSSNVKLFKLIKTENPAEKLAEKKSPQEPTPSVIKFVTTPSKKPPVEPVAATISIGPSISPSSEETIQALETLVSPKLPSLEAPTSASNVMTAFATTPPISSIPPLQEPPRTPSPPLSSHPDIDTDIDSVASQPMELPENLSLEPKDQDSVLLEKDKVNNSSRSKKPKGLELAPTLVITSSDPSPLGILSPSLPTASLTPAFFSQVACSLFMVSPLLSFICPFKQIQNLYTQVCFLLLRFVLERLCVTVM
# How it was run: as §1
# ETV2 = molecular target: T4, ETV2 (Homo sapiens, UniProt O00321 1-342); details: protein: recombinant; tags: N-terminal GST; dsDNA, one strand shown
# T4 sequence: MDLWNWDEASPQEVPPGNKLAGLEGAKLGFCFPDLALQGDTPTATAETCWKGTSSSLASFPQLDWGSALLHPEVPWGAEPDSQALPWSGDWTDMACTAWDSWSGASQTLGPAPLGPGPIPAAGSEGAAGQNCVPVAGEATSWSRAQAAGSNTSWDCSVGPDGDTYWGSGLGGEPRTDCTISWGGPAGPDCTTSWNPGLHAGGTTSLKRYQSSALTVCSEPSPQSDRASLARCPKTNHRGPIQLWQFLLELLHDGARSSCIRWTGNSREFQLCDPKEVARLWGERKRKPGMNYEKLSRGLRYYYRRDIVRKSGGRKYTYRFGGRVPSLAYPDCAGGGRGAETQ
# How it was run: as §1
# ELF3 = molecular target: T5, ELF3 (Homo sapiens, UniProt P78545 1-371); details: protein: recombinant; tags: N-terminal GST; dsDNA, one strand shown
# T5 sequence: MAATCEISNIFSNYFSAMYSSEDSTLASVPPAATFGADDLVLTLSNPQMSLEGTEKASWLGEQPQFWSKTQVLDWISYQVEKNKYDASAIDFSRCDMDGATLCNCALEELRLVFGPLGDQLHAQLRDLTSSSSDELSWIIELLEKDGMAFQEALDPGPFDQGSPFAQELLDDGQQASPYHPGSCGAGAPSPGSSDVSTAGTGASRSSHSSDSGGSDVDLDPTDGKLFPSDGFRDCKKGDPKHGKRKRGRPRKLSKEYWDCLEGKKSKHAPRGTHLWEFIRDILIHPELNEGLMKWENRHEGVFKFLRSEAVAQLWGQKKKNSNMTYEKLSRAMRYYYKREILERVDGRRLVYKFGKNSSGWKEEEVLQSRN
# How it was run: as §1
# CRX = CRX (Homo sapiens, UniProt O43186 1-299); details: protein: recombinant; tags: N-terminal GST; dsDNA, one strand shown
# How it was run: as §1
# ETV1 = ETV1 (Homo sapiens, UniProt P50549 1-477); details: protein: recombinant; tags: N-terminal GST; dsDNA, one strand shown
# How it was run: as §1
# Chain of ETV1 (P50549 whole entry): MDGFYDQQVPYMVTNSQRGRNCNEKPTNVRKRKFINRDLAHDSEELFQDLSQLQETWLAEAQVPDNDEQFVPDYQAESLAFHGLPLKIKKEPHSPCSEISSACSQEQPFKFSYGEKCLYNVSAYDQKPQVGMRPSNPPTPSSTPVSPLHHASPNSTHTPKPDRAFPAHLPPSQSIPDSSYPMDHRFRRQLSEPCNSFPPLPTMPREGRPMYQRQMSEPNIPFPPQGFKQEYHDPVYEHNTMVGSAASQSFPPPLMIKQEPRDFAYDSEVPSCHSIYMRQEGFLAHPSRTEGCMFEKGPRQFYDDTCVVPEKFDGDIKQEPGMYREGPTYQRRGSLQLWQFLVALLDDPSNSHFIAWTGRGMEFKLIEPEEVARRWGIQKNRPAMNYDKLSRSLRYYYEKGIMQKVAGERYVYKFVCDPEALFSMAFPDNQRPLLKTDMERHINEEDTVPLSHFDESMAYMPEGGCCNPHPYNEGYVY
# Chain of ELF4 (Q99607 whole entry): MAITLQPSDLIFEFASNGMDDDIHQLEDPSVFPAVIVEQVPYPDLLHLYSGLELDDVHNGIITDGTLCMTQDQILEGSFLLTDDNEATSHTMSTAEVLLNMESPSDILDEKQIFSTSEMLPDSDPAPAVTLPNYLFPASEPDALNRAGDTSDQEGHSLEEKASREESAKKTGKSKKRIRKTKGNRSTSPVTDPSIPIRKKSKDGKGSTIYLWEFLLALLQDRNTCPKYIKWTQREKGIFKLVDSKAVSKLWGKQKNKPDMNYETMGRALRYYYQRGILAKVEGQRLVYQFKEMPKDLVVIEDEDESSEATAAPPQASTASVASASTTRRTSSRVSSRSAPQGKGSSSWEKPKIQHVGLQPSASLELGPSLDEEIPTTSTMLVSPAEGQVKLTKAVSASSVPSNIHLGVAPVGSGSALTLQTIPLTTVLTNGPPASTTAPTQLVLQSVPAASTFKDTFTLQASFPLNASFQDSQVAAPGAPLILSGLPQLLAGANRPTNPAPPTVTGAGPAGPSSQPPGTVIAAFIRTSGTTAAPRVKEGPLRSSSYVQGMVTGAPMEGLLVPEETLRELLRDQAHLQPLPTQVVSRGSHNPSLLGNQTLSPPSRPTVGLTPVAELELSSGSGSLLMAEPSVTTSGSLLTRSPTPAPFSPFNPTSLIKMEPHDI
# Chain of ETV5 (P41161 whole entry): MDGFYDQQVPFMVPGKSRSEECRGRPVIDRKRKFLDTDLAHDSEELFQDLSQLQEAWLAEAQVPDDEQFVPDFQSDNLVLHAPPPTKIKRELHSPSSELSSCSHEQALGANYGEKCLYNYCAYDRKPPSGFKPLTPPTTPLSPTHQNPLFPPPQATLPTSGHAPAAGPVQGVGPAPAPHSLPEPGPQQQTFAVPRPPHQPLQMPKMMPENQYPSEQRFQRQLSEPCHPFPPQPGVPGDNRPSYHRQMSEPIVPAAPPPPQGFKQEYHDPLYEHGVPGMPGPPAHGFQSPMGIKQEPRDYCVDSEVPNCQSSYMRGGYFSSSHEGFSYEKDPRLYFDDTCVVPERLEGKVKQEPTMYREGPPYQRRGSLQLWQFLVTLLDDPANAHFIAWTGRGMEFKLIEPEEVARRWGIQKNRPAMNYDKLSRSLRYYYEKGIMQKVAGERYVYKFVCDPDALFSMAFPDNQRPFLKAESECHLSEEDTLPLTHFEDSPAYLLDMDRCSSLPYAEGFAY
# Chain of HSF1 (Q00613 whole entry): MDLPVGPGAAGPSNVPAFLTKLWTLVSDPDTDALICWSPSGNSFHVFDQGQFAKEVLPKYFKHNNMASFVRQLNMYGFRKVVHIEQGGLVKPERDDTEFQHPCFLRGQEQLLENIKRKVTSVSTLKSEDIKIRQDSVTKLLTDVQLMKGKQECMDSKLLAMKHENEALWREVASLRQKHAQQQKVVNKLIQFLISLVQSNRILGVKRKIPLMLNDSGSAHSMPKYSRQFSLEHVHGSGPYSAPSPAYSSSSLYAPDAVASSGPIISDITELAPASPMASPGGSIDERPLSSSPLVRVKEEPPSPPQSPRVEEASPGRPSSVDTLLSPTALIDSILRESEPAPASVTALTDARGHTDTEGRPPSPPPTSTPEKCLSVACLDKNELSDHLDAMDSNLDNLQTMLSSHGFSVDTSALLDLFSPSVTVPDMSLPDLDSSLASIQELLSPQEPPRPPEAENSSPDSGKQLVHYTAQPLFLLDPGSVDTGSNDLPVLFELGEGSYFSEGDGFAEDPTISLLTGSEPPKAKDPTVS
# Chain of CRX (O43186 whole entry): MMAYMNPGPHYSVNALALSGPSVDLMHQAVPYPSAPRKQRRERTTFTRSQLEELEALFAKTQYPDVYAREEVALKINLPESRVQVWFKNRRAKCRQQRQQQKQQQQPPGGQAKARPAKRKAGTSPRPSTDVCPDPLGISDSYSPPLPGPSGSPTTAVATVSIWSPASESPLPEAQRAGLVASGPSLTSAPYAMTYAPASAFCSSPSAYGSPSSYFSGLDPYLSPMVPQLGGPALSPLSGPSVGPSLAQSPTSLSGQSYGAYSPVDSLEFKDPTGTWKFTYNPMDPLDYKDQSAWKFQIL
sequence,measurement,setting,value
CCGCTC,binding signal,FEV,"1.61 fold enrichment (6-mer frequency, TF over GST control)"
same,binding signal,ETV5,"1.46 fold enrichment (6-mer frequency, TF over GST control)"
same,binding signal,HSF1,"1.24 fold enrichment (6-mer frequency, TF over GST control)"
same,binding signal,SPIC,"1.53 fold enrichment (6-mer frequency, TF over GST control)"
same,binding signal,ELF4,"1.6 fold enrichment (6-mer frequency, TF over GST control)"
same,binding signal,ELK4,"1.65 fold enrichment (6-mer frequency, TF over GST control)"
same,binding signal,ETV2,"1.52 fold enrichment (6-mer frequency, TF over GST control)"
same,binding signal,ELF3,"1.54 fold enrichment (6-mer frequency, TF over GST control)"
same,binding signal,CRX,"1.21 fold enrichment (6-mer frequency, TF over GST control)"
same,binding signal,ETV1,"1.45 fold enrichment (6-mer frequency, TF over GST control)"
